# From PubChem BioAssay AID1728 (National Center for Advancing Translational Sciences (NCATS), 2009)
# The list shows a part of the results. Inconclusive results are not listed. Values without a mark were called inactive. Calls come from the whole dose curve; as a rule, active = well fitted curve in the direction sought with a large enough effect; inconclusive = small, poorly fitted or top-dose-only effect, or another doubt; inactive = no such curve, though single readings can be large or run the other way.
# Target: RAF proto-oncogene serine/threonine-protein kinase (Homo sapiens) (UniProt P04049)
# Assay: Assay for Inhibitors of the ERK Signaling Pathway using a Homogeneous Screening Assay: c-Raf Inhibition
# Conditions: homogeneous biochemical assay; series mostly up to 76.9 µM; activity change, negative = inhibition: at the top concentration
# Excerpt: qHTS Assay for Inhibitors of the ERK Signaling Pathway using a Homogeneous Screening Assay
# NIH Chemical Genomics Center [NCGC]
# NIH Molecular Libraries Screening Centers Network [MLSCN]
# Assay Submitter (PI): Dr. Wei Zheng, NCGC/NIH
# The Ras/extracellular-signal-regulated kinase (ERK) mitogen activated protein (MAP) kinase signaling pathway (ERK1/2 cascade) plays is a key role in transmitting signals from the cell surface to the nucleus (Nishida and Gotoh 1993; Chang and Karin, 2001). The cascade is initiated by the small G-protein Ras, which recruits Raf […], where activation occurs. Alternatively, this pathway can be activated by elevating intracellular cAMP.
# Activation of the ERK pathway is essential in increased cell division and cell survival. Sustained and constitutive activation of the ERK pathway, however, has been linked to uncontrolled cell proliferation, increased cell survival, and tumor progression. Thus, the ERK has been as an attractive target for cancer chemotherapy in the past few years (Sebolt-Leopold and Herrera, 2004). […]
# The HTRF kinase assay (components supplied as kit by Cisbio) was chosen for the EGFR and EGFR mutant enzyme assays that applied the time resolved fluorescence resonance energy transfer (TR-FRET) principle. […]
# Chain of RAF proto-oncogene serine/threonine-protein kinase (Homo sapiens) (P04049 whole entry, looked up): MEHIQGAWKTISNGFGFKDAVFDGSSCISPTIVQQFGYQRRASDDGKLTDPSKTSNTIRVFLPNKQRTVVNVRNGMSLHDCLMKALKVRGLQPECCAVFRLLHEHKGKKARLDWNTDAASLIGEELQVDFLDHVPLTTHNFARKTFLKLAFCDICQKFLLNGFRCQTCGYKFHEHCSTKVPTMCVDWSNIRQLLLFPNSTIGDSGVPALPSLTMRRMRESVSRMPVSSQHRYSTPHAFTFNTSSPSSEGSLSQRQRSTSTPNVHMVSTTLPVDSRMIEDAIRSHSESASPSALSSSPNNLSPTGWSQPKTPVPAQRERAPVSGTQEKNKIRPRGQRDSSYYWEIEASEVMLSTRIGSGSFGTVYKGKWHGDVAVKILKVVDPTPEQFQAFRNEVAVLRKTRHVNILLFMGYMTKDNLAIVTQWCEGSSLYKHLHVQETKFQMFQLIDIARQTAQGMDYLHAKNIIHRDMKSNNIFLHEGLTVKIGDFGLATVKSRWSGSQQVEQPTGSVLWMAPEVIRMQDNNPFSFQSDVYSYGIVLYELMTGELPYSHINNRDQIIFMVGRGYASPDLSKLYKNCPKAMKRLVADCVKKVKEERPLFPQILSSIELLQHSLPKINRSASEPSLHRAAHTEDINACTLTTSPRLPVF
row,SMILES,"activity change, negative = inhibition"
1,O=[N+]([O-])c1ccccc1N/N=C1\CCc2ccccc21,-15.1%
2,CN(C)c1ccc(Nc2c3c4c(cccc4n(C)c2=O)C(=O)c2ccccc2-3)cc1,-9.46%
